Here are results for 11 compounds from PMC5540273 (PLoS ONE, 2017).

Structures are written as SMILES.

Among the test systems are PIM1; PIM2; PIM3; PIP5K1A; PIP5K1C; PIP5K2B; PKMYT1; PKN1; PKN2; PLK1; PLK2; PLK3; PLK4; PRKCD; PRKCE; PRKCH; PRKCI.
What all share (conditions): concentration: 1 μM, replicates: in singlicate; n = 1
The next assay relates to T1, PIP5K2C.
T1 construct: gene PIP4K2C

For another assay, the system named is T2, PKAC-alpha.
T2 construct: gene PRKACA

The test system of the next assay is T3, PKAC-beta.
T3 construct: gene PRKACB
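Note: KINOMEscan kinase panel screen.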

As to `CS(=O)(=O)c1ccc(-c2nc3n(c2-c2ccncc2)CCC3)cc1` [SKF-105942], the “%Inh” value in the assay with PIM1 is 0%; in the assay on PIM2 it was 0%; with PIM3, 0%; with PIP5K1A, 4%; in the assay on PIP5K1C, 13%; in the assay with PIP5K2B, 21%. Also, the “%Inh” value is given as 7% with PIP5K2C; 0% in the assay with PKAC-alpha; 0% in the assay with PKAC-beta; 0% in the assay with PKMYT1; 8% in the assay on PKN1; 0% in the assay on PKN2. For the same compound, the “%Inh” value in the assay with PLK1 was determined as 0%; with PLK2, 22%; in the assay on PLK3, 0%; with PLK4, 11%; in the assay on PRKCD it was 0%; with PRKCE, 18%. The “%Inh” value amounted to 1% in the assay with PRKCH and 2% with PRKCI.

With `O=C(Nc1ccccc1)Nc1cccc(Oc2ccc3nccn3n2)c1`, the “%Inh” value in the assay with PIM1 was determined as 0%; in the assay with PIM2 it was 2%; in the assay with PIM3, 0%; in the assay with PIP5K1A it was 9%; with PIP5K1C, 49%; in the assay on PIP5K2B, 15%. For the same compound, the “%Inh” value worked out at 48% in the assay with PIP5K2C; 48% with PKAC-alpha; 70% in the assay with PKAC-beta; 0% in the assay on PKMYT1; 0% in the assay on PKN1; 0% with PKN2. For the same compound, the “%Inh” value in the assay on PLK1 was found to be 33%; with PLK2 it was 0%; with PLK3, 0%; with PLK4 it was 0%; in the assay on PRKCD, 16%; in the assay on PRKCE, 0%. Besides, the entries for the “%Inh” value in the assay with PRKCH and with PRKCI were 0% and 21%, respectively.

With `O=C(O)COc1ncnc2cc(-c3ccc4[nH]ncc4c3)sc12`, the “%Inh” value in the assay with PIM1 is on record as 0%; with PIM2, 0%; in the assay on PIM3 it was 7%; in the assay with PIP5K1A, 0%; in the assay on PIP5K1C it was 0%; in the assay with PIP5K2B, 17%. Moreover, the “%Inh” value in the assay on PIP5K2C worked out at 0%; in the assay on PKAC-alpha it was 0%; in the assay with PKAC-beta, 4%; in the assay on PKMYT1 it was 0%; in the assay with PKN1, 30%; in the assay with PKN2, 19%. In addition, the “%Inh” value with PLK1 is recorded as 2%; with PLK2 it was 18%; in the assay on PLK3, 12%; in the assay with PLK4, 15%; in the assay on PRKCD, 19%; in the assay on PRKCE it was 10%. Further, the “%Inh” value in the assay with PRKCH amounted to 0%; in the assay on PRKCI it was 3%.

With `CCCc1ccc(S(=O)(=O)NC2CCN(c3ccnc(Nc4ccc(F)cc4)n3)C2)cc1` (stereo not shown) [GSK1379715], the “%Inh” value in the assay with PIM1 is 0%; in the assay on PIM2, 0%; in the assay with PIM3, 0%; in the assay with PIP5K1A it was 19%; in the assay with PIP5K1C it was 42%; with PIP5K2B, 10%. The “%Inh” value with PIP5K2C was 47%; with PKAC-alpha, 81%; with PKAC-beta, 0%; in the assay with PKMYT1, 12%; in the assay with PKN1, 7%; with PKN2, 0%. The “%Inh” value was determined as 0% in the assay on PLK1; 0% in the assay with PLK2; 0% in the assay with PLK3; 0% with PLK4; 0% in the assay with PRKCD; 17% with PRKCE. The entries for the “%Inh” value with PRKCH and in the assay with PRKCI were 11% and 0%, respectively.

Consider `Cc1c(O)cccc1Nc1ccnc2ccc(C(F)(F)F)cc12.Cl` [GW466413], for which the “%Inh” value in the assay with PIM1 amounted to 8%; in the assay on PIM2, 0%; in the assay on PIM3, 0%; in the assay with PIP5K1A, 32%; in the assay on PIP5K1C, 11%; in the assay on PIP5K2B, 0%. In addition, the “%Inh” value with PIP5K2C is on record as 30%; with PKAC-alpha it was 0%; in the assay with PKAC-beta, 3%; with PKMYT1, 39%; in the assay with PKN1, 0%; in the assay on PKN2 it was 0%. Also, the “%Inh” value with PLK1, with PLK2, in the assay with PLK3, in the assay on PLK4, with PRKCD and in the assay with PRKCE was 0% throughout. For the same compound, the results for the “%Inh” value in the assay with PRKCH and in the assay on PRKCI were 28% and 0%, respectively.

For the compound `COc1cc2ncnc(Nc3ccc4nc(-c5ccccc5)[nH]c4c3)c2cc1OC.Cl` [GW282450], the “%Inh” value in the assay on PIM1 is reported as 0%; in the assay on PIM2, 0%; in the assay with PIM3, 0%; in the assay on PIP5K1A, 6%; in the assay with PIP5K1C it was 54%; with PIP5K2B, 3%. Besides, the “%Inh” value stood at 11% in the assay with PIP5K2C; 6% in the assay on PKAC-alpha; 0% with PKAC-beta; 10% in the assay with PKMYT1; 0% with PKN1; 0% in the assay with PKN2. The “%Inh” value in the assay on PLK1 is 9%; in the assay on PLK2, 0%; with PLK3 it was 0%; with PLK4, 94.5%; with PRKCD, 14%; in the assay with PRKCE, 17%. The “%Inh” value was 0% in the assay with PRKCH and 31% in the assay on PRKCI.

On to `Cc1cccc(-c2nc(Nc3ccc4[nH]ncc4c3)c3ccccc3n2)n1` [GW857175], for which the “%Inh” value with PIM1 stood at 5%; in the assay with PIM2 it was 38%; in the assay with PIM3, 0%; with PIP5K1A it was 0%; in the assay with PIP5K1C it was 0%; in the assay on PIP5K2B it was 42%. The “%Inh” value amounted to 0% with PIP5K2C; 34% in the assay on PKAC-alpha; 0% in the assay with PKAC-beta; 19% with PKMYT1; 10% in the assay with PKN1; 0% in the assay on PKN2. In addition, the “%Inh” value in the assay on PLK1 was determined as 11%; in the assay on PLK2 it was 12%; in the assay with PLK3, 15%; in the assay with PLK4, 8%; in the assay on PRKCD, 11%; with PRKCE, 0%. The figures for the “%Inh” value with PRKCH and in the assay with PRKCI were 0% and 33%, respectively.

`COc1ccc2nc(-c3cccc(C)n3)nc(Nc3ccncc3)c2c1` [GSK204919]: the “%Inh” value with PIM1 worked out at 0%; in the assay on PIM2, 0%; in the assay on PIM3 it was 0%; in the assay on PIP5K1A it was 4%; in the assay on PIP5K1C, 28%; with PIP5K2B it was 0%. Also, the “%Inh” value in the assay with PIP5K2C amounted to 0%; in the assay with PKAC-alpha, 3%; with PKAC-beta it was 0%; with PKMYT1, 1%; in the assay with PKN1 it was 3%; with PKN2, 0%. Further, the “%Inh” value with PLK1, in the assay on PLK2, in the assay on PLK3, in the assay on PLK4, in the assay with PRKCD and in the assay on PRKCE was 0% throughout. For the same compound, the “%Inh” value in the assay with PRKCH was 30%; with PRKCI, 31%.

For the compound `COc1ccc(Nc2nccc(-c3cccc(NC(=O)c4cc5cc(F)ccc5[nH]4)c3)n2)cc1` [GSK1229782], the “%Inh” value is given as 36% in the assay with PIM1; 0% with PIM2; 30% with PIM3; 0% in the assay with PIP5K1A; 15% in the assay on PIP5K1C; 12% with PIP5K2B. The “%Inh” value in the assay with PIP5K2C is recorded as 81%; in the assay with PKAC-alpha, 15%; with PKAC-beta, 21%; in the assay with PKMYT1, 6%; with PKN1 it was 0%; with PKN2, 0%. Also, the “%Inh” value amounted to 24% with PLK1; 0% with PLK2; 0% in the assay on PLK3; 4% with PLK4; 42% with PRKCD; 43% with PRKCE. Besides, the “%Inh” value in the assay with PRKCH is given as 20%; with PRKCI it was 32%.

As to `Cc1cccc(-c2cc(Nc3ccncc3)c3ccccc3n2)n1` [GSK223675], the “%Inh” value in the assay with PIM1 was found to be 23%; in the assay with PIM2, 0%; with PIM3, 19%; with PIP5K1A it was 0%; in the assay with PIP5K1C, 25%; with PIP5K2B it was 4%. Also, the “%Inh” value in the assay with PIP5K2C was found to be 8%; in the assay with PKAC-alpha it was 0%; in the assay on PKAC-beta it was 0%; in the assay on PKMYT1, 0%; in the assay with PKN1 it was 46%; in the assay on PKN2, 0%. The “%Inh” value with PLK1 was determined as 1%; with PLK2, 0%; with PLK3 it was 0%; in the assay on PLK4 it was 2%; in the assay with PRKCD, 0%; in the assay with PRKCE, 0%. Besides, the entries for the “%Inh” value with PRKCH and in the assay with PRKCI were 0% and 17%, respectively.

Take `COC(=O)c1c(-c2ccccc2)c2cc(OC)ccc2c(=O)n1Cc1ccccc1`: the “%Inh” value in the assay with PIM1 is 18%; in the assay on PIM2, 2%; with PIM3 it was 20%; with PIP5K1A, 16%; in the assay on PIP5K1C it was 14%; with PIP5K2B, 38%. Moreover, the “%Inh” value in the assay on PIP5K2C was 0%; with PKAC-alpha, 21%; in the assay with PKAC-beta, 0%; with PKMYT1, 2%; with PKN1, 4%; with PKN2, 0%. Besides, the “%Inh” value with PLK1 came out at 0%; in the assay with PLK2 it was 25%; in the assay with PLK3 it was 20%; with PLK4, 19%; in the assay on PRKCD, 19%; with PRKCE, 12%. Also, the “%Inh” value came out at 9% in the assay with PRKCH and 0% with PRKCI.
